Experimental data: PubChem BioAssay (EPA / NIEHS)
Inconclusive results are not listed. Calls of active or inactive are those of the source. Rule for the calls, unless noted: active = hit-call score of the fitted dose curve at least 0.9, where 1 is the maximum; inactive = score below 0.9.

Columns and labels:
[1] = biological target: human Peroxisome Proliferator-activated Receptor alpha (PPARa), PPARA (gene 5465) (UniProt Q07869); assay: ATG_PPARa_TRANS: Attagene TRANS-FACTORIAL HepG2 Assay for human Peroxisome Proliferator-activated Receptor alpha (PPARa) (AID 2283001; active = hit-call score of the fitted dose curve at least 0.9, where 1 is the maximum;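 for AC50: potency for gain of reporter signal over DMSO so agonist or activator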)
Procedure, shortened: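 Measures transcriptional activity of an exogenous chimeric PPARa-Gal4 protein in transiently transfected HepG2 cells after 24 h dosing. Reporter mRNA quantified via RT-PCR and capillary electrophoresis; DMSO served as negative control.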

[2] = read-out: Intercellular Adhesion Molecule 1 (ICAM1), ICAM1 (gene 3383); assay: BSK_3C_ICAM1: BioMAP Diversity Plus: 3C Assay for Intercellular Adhesion Molecule 1 (ICAM1) Biomarker Activity (AID 2283003); conditions: primary human endothelial cells (HUVEC); actives raise or lower the signal
Procedure, shortened: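 Human vascular endothelial primary cells, 3C conditions, 24 h treatment. ICAM-1 by ELISA.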

[3] = biological target: Retinoic acid receptor alpha (Homo sapiens) (UniProt P10276); assay: ATG_RARa_TRANS: Attagene TRANS-FACTORIAL HepG2 Assay for human Retinoic Acid Receptor alpha (RARa) (AID 2283005; active = hit-call score of the fitted dose curve at least 0.9, where 1 is the maximum)
Procedure, shortened: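 HepG2 transiently transfected with multiplex GAL4-UAS reporter units including a human RARa–GAL4 chimera; 24 h compound exposure. Reporter mRNA quantified by RT-PCR, 6-FAM labeling and capillary electrophoresis; gain of signal versus DMSO.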

[4] = BSK_3C_Proliferation: Cell Proliferation Assessment in the BioMAP Diversity Plus: 3C Assay (AID 2283006); conditions: primary human endothelial cells (HUVEC);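 for AC50: potency may reflect either rise or fall in cell number versus DMSO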
Procedure, shortened: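 Proliferation of human vascular endothelial primary cells after 48 h dosing, quantified as SRB-stained protein at 560 nm relative to DMSO.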

[5] = biological target: Nuclear receptor subfamily 1 group I member 2 (Homo sapiens) (UniProt O75469); assay: ATG_PXR_TRANS: Attagene TRANS-FACTORIAL HepG2 Assay for human Pregnane X Receptor (PXR) (AID 2283008; active = hit-call score of the fitted dose curve at least 0.9, where 1 is the maximum)
Procedure, shortened: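 HepG2 cells transiently transfected with multiple reporter units, here a PXR-GAL4 chimera driving a GAL4-UAS reporter; 24 h compound exposure. Reporter mRNA measured by RT-PCR, FAM labelling and capillary electrophoresis; gain of signal fitted against DMSO baseline.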

[6] = biological target: human Retinoic Acid Receptor gamma (RARg), RARG (gene 5916) (UniProt P13631); assay: ATG_RARg_TRANS: Attagene TRANS-FACTORIAL HepG2 Assay for human Retinoic Acid Receptor gamma (RARg) (AID 2283009; active = hit-call score of the fitted dose curve at least 0.9, where 1 is the maximum)
Procedure, shortened: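 HepG2, RARg-GAL4 TRANS system, 24 h exposure; reporter mRNA by RT-PCR + CE fluorescence; increase over DMSO.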

[7] = read-out: E-selectin (Homo sapiens) (UniProt P16581); assay: BSK_3C_Eselectin: BioMAP Diversity Plus: 3C Assay for Eselectin Biomarker Activity (AID 2283015); conditions: primary human endothelial cells (HUVEC); actives raise or lower the signal
Procedure, shortened: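 Primary human umbilical vein endothelial cells (3C system) were dosed with chemical and cell-surface E-selectin measured by ELISA 24 h later. Bidirectional curve fitting used DMSO as negative control and baseline.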

[8] = read-out: Interleukin-1 alpha (IL1a), IL1A (gene 3552); assay: BSK_BE3C_IL1a: BioMAP Diversity Plus: BE3C Assay for Interleukin-1 alpha (IL1a) Biomarker Activity (AID 2283016); conditions: primary human bronchial epithelial cells; actives raise or lower the signal
Procedure, shortened: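 Cultures of primary human bronchial epithelial cells receive test chemical. After 24 h, IL-1a is quantified by ELISA, while parallel wells are fixed in TCA and SRB-stained for total protein. Changes in either direction are fitted relative to DMSO.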

[9] = read-out: Monocyte Chemoattractant Protein-1 (MCP1), CCL2 (gene 6347); assay: BSK_3C_MCP1: BioMAP Diversity Plus: 3C Assay for Monocyte Chemoattractant Protein-1 (MCP1) Biomarker Activity (AID 2283017); conditions: primary human endothelial cells (HUVEC); actives raise or lower the signal
Procedure, shortened: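 Primary human umbilical vein endothelial cells (3C system) were exposed to test chemical for 24 h, after which MCP-1 was quantified by ELISA. Activity was fitted bidirectionally against DMSO as negative control and baseline.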

[10] = read-out: Monocyte Chemoattractant Protein-1 (MCP1), CCL2 (gene 6347); assay: BSK_4H_MCP1: BioMAP Diversity Plus: 4H Assay for Monocyte Chemoattractant Protein-1 (MCP1) Biomarker Activity (AID 2283018); conditions: primary human endothelial cells (HUVEC); actives raise or lower the signal
Procedure, shortened: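 Readout: MCP-1 ELISA on compound-treated HUVEC, sampled 24 h post-dosing. Baseline and negative control DMSO; bidirectional fit. Overt toxicity checked alongside by sulforhodamine B protein staining at time of biomarker measurement.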

[11] = read-out: Human Leukocyte Antigen - DR isotype (HLADR), HLA-DRA (gene 3122); assay: BSK_3C_HLADR: BioMAP Diversity Plus: 3C Assay for Human Leukocyte Antigen - DR isotype (HLADR) Biomarker Activity (AID 2283019); conditions: primary human endothelial cells (HUVEC); actives raise or lower the signal
Procedure, shortened: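 Primary human umbilical vein endothelial cells (3C system) were dosed with compound and cell-surface HLA-DR was quantified by ELISA at 24 h. Activity was fitted bidirectionally against DMSO as negative control and baseline.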

[12] = read-out: Interleukin-8 (IL8), CXCL8 (gene 3576); assay: BSK_3C_IL8: BioMAP Diversity Plus: 3C Assay for Interleukin-8 (IL8) Biomarker Activity (AID 2283020); conditions: primary human endothelial cells (HUVEC); actives raise or lower the signal
Procedure, shortened: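 Human vascular endothelial cells (umbilical vein) in the 3C system; IL-8 level detected by ELISA at 24 h post-dose, with DMSO as baseline.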

[13] = read-out: Monokine induced gamma interferon (MIG), CXCL9 (gene 4283); assay: BSK_3C_MIG: BioMAP Diversity Plus: 3C Assay for Monokine induced gamma interferon (MIG) Biomarker Activity (AID 2283021); conditions: primary human endothelial cells (HUVEC); actives raise or lower the signal;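 for AC50: MIG protein level measured by immunoassay in the treated endothelial cultures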
Procedure, shortened: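 After 24 h of treatment, human umbilical vein endothelial cultures (3C system) had their MIG biomarker level determined by ELISA, with DMSO serving as negative control.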

[14] = biological target: human Peroxisome Proliferator-activated Receptor delta (PPARd), PPARD (gene 5467) (UniProt Q03181); assay: ATG_PPARd_TRANS: Attagene TRANS-FACTORIAL HepG2 Assay for human Peroxisome Proliferator-activated Receptor delta (PPARd) (AID 2283002; active = hit-call score of the fitted dose curve at least 0.9, where 1 is the maximum)
Procedure, shortened: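 Fluorescence from capillary electrophoresis of labelled RT-PCR reporter fragments gives the signal; DMSO sets baseline. Cells: HepG2 transiently carrying GAL4-UAS reporter units plus chimeric nuclear receptor-Gal4 proteins, exposed to chemicals for 24 h.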

[15] = biological target: human RAR-related Orphan Receptor beta (RORb), RORB (gene 6096) (UniProt Q92753); assay: ATG_RORb_TRANS: Attagene TRANS-FACTORIAL HepG2 Assay for human RAR-related Orphan Receptor beta (RORb) (AID 2283010; active = hit-call score of the fitted dose curve at least 0.9, where 1 is the maximum)
Procedure, shortened: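 In this TRANS-format test, human HepG2 cells express chimeric NR-Gal4 fusion proteins driving GAL4-UAS reporters. After 24 h dosing, reporter transcripts are measured by fluorescent RT-PCR/capillary electrophoresis, with DMSO as negative control.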

[16] = biological target: Retinoic acid receptor RXR-alpha (Homo sapiens) (UniProt P19793); assay: ATG_RXRa_TRANS: Attagene TRANS-FACTORIAL HepG2 Assay for human Retinoid X Receptor alpha (RXRa) (AID 2283012; active = hit-call score of the fitted dose curve at least 0.9, where 1 is the maximum)
Procedure, shortened: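 Cells (HepG2) carried transiently transfected GAL4-responsive reporter units. Following a 24 h chemical incubation, reporter mRNA induction was read via RT-PCR fragment analysis; DMSO served as negative control and baseline.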

[17] = biological target: human Retinoid X Receptor beta (RXRb), RXRB (gene 6257) (UniProt P28702); assay: ATG_RXRb_TRANS: Attagene TRANS-FACTORIAL HepG2 Assay for human Retinoid X Receptor beta (RXRb) (AID 2283013; active = hit-call score of the fitted dose curve at least 0.9, where 1 is the maximum)
Procedure, shortened: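 Multiplexed TRANS reporter assay in HepG2; 24 h dosing; reporter mRNA by RT-PCR/CE fluorescence; gain-of-signal relative to DMSO.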

[18] = biological target: Peroxisome proliferator-activated receptor gamma (Homo sapiens) (UniProt P37231); assay: ATG_PPARg_TRANS: Attagene TRANS-FACTORIAL HepG2 Assay for human Peroxisome Proliferator-activated Receptor-gamma (PPARg) (AID 2283007; active = hit-call score of the fitted dose curve at least 0.9, where 1 is the maximum)
Procedure, shortened: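 After 24 h of chemical exposure, transfected HepG2 cells carrying PPARγ-Gal4 chimera reporter constructs are lysed for RNA. Reporter transcripts are measured by RT-PCR and capillary electrophoresis with fluorescent labelling, and gain of signal is fitted versus DMSO.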

[19] = biological target: human Thyroid Receptor alpha (THRa1), THRA (gene 7067) (UniProt P10827); assay: ATG_THRa1_TRANS: Attagene TRANS-FACTORIAL HepG2 Assay for human Thyroid Receptor alpha (THRa1) (AID 2283014; active = hit-call score of the fitted dose curve at least 0.9, where 1 is the maximum)
Procedure, shortened: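 HepG2 cells transiently transfected with multiplexed GAL4-UAS reporter units for exogenous chimeric THRa1-Gal4; reporter mRNA measured 24 h after dosing by RT-PCR, 6-FAM labelling, HpaI digestion and capillary electrophoresis. Gain-of-signal fitted versus DMSO baseline.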

[20] = biological target: human RAR-related Orphan Receptor gamma (RORg), RORC (gene 6097) (UniProt P51449); assay: ATG_RORg_TRANS: Attagene TRANS-FACTORIAL HepG2 Assay for human RAR-related Orphan Receptor gamma (RORg) (AID 2283011; active = hit-call score of the fitted dose curve at least 0.9, where 1 is the maximum)
Procedure, shortened: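 Readout: reporter transcript induction (RT-PCR, fluorescent primer extension, capillary electrophoresis) after 24 h compound exposure of transiently transfected HepG2 cells carrying a RORg-Gal4 chimera and GAL4-UAS reporters; DMSO served as baseline, with increasing signal fitted.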

Measured: AC50

Retinoic acid receptor RXR-alpha (Homo sapiens), sequence (P19793 whole entry, looked up, the tested form may be a part): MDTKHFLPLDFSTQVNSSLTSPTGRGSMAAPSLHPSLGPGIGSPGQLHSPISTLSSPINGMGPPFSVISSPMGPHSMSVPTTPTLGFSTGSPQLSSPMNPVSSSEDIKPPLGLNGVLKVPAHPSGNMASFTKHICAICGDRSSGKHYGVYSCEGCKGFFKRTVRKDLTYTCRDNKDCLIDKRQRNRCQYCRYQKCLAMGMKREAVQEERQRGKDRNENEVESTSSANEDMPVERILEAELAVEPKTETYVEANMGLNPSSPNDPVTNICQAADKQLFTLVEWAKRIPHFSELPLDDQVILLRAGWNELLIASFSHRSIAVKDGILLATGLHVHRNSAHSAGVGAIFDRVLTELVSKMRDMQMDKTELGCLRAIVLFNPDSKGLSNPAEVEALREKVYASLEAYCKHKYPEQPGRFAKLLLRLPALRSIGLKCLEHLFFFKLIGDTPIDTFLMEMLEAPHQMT
Peroxisome proliferator-activated receptor gamma (Homo sapiens), sequence (P37231 whole entry, looked up, the tested form may be a part): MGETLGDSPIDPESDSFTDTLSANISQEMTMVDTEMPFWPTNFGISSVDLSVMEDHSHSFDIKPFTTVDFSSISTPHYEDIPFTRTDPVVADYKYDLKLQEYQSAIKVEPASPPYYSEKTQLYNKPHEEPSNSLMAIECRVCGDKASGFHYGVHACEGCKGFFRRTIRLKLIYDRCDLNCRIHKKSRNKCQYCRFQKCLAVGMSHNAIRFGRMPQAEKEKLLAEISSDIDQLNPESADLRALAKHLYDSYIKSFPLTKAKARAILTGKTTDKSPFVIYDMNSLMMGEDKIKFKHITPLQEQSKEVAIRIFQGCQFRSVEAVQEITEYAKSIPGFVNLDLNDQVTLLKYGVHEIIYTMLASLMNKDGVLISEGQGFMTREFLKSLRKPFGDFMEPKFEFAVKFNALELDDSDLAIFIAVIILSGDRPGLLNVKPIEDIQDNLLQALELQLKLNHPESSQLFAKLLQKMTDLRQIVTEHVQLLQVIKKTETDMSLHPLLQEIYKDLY
Retinoic acid receptor alpha (Homo sapiens), sequence (P10276 whole entry, looked up, the tested form may be a part): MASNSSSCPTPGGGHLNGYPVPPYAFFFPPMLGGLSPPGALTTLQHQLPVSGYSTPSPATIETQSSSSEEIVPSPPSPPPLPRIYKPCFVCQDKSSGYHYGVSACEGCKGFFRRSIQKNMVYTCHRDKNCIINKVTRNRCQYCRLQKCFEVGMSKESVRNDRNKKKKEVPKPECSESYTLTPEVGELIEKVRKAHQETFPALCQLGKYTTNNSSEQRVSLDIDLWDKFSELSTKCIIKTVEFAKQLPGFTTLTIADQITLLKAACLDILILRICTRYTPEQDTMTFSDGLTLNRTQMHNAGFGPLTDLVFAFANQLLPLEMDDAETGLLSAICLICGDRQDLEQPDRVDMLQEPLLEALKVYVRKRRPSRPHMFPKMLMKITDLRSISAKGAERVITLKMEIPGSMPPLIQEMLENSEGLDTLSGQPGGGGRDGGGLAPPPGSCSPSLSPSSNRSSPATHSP
human Peroxisome Proliferator-activated Receptor delta (PPARd), PPARD (gene 5467), sequence (Q03181 whole entry, looked up, the tested form may be a part): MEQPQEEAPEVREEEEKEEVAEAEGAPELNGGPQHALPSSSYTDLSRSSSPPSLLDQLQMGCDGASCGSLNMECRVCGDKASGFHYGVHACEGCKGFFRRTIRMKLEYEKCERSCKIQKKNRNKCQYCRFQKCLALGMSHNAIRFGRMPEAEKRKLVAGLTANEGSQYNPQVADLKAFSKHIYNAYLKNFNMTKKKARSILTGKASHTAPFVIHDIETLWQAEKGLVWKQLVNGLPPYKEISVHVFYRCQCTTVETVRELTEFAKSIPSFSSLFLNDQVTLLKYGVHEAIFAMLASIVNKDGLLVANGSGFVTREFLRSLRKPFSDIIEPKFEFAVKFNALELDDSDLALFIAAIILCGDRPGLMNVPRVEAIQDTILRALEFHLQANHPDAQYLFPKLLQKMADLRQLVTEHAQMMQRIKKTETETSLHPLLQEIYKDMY
E-selectin (Homo sapiens), sequence (P16581 whole entry, looked up): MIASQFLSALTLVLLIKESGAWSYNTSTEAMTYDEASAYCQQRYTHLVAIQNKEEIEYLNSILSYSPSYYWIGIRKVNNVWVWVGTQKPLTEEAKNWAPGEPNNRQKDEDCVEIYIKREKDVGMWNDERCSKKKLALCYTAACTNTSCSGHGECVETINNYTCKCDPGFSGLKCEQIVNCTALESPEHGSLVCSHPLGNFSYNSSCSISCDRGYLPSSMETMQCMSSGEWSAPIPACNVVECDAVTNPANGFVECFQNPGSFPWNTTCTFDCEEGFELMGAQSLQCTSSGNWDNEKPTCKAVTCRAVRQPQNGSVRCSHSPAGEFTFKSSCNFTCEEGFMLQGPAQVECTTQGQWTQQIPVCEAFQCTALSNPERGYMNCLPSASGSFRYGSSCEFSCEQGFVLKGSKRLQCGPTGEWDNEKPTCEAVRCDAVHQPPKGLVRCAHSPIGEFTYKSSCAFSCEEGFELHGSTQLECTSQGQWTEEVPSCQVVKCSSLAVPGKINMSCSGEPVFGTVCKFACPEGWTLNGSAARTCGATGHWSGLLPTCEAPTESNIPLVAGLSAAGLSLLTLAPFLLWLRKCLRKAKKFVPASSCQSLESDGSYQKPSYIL
human Thyroid Receptor alpha (THRa1), THRA (gene 7067), sequence (P10827 whole entry, looked up, the tested form may be a part): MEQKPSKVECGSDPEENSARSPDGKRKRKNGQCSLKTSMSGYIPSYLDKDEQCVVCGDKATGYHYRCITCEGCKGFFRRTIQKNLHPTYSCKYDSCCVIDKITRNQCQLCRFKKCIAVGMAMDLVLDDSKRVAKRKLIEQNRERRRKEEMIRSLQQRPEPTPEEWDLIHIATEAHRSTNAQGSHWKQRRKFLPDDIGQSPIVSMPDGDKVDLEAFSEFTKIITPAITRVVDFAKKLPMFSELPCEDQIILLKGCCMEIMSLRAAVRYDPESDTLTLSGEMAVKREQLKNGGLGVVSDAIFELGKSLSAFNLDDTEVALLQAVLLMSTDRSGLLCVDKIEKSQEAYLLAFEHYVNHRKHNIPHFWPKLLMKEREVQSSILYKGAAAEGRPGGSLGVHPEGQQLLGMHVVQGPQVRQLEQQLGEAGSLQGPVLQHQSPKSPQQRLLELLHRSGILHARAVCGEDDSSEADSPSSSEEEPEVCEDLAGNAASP
human Peroxisome Proliferator-activated Receptor alpha (PPARa), PPARA (gene 5465), sequence (Q07869 whole entry, looked up, the tested form may be a part): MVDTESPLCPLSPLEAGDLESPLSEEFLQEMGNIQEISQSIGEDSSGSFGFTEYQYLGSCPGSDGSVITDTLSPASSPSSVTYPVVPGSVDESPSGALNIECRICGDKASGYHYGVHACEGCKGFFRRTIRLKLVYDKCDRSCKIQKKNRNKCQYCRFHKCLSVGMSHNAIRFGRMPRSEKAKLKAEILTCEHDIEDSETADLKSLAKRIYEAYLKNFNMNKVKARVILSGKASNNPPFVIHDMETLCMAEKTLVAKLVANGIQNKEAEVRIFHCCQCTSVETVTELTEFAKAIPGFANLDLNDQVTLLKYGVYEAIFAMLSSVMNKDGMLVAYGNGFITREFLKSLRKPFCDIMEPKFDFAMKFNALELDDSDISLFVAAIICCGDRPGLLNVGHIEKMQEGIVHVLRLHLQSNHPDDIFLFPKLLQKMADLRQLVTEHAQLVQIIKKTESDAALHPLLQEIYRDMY
Nuclear receptor subfamily 1 group I member 2 (Homo sapiens), sequence (O75469 whole entry, looked up, the tested form may be a part): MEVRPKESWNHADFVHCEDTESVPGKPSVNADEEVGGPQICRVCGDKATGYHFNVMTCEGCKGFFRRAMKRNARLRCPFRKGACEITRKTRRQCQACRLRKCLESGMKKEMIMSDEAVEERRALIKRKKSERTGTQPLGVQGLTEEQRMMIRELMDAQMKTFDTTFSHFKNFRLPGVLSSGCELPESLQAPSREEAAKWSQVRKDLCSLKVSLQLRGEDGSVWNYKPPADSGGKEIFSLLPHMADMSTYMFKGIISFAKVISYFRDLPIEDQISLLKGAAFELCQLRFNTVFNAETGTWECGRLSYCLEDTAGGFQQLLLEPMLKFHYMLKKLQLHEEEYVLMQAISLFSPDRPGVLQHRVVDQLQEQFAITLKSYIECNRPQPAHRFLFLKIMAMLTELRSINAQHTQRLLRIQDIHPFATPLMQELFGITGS
human Retinoic Acid Receptor gamma (RARg), RARG (gene 5916), sequence (P13631 whole entry, looked up, the tested form may be a part): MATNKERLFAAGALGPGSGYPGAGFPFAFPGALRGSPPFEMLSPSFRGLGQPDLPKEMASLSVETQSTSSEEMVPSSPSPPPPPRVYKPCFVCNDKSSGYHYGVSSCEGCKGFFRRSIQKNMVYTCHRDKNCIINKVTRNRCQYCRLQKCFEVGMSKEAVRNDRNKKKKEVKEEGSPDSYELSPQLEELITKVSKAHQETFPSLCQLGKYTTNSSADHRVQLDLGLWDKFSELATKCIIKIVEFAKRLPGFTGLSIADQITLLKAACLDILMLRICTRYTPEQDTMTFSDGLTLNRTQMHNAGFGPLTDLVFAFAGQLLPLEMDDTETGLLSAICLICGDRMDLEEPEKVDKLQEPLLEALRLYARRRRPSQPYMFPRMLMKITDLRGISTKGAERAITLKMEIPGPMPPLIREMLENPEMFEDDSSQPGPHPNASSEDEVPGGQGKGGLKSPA
human RAR-related Orphan Receptor beta (RORb), RORB (gene 6096), sequence (Q92753 whole entry, looked up, the tested form may be a part): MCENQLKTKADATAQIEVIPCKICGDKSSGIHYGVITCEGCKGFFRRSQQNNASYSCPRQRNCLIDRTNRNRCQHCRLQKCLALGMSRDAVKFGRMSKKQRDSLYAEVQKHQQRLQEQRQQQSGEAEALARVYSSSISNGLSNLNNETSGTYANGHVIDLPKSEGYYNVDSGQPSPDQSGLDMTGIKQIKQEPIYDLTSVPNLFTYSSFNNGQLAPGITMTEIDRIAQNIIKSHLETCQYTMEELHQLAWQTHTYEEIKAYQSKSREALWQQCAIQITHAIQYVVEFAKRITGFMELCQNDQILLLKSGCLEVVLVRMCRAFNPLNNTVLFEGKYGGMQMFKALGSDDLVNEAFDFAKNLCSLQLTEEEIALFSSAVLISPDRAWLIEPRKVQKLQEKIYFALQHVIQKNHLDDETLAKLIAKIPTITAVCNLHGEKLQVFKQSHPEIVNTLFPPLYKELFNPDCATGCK

OC[C@@H](O)[C@@H](O)[C@H](O)[C@H](O)CO
not listed: [14] | [15] | [16] | [17] | [18] | [19] | [20]
inactive: all other assays above

O=c1[nH]cc(F)c(=O)[nH]1
active: [4] 7.81 µM
not listed: [3] | [5] | [6] | [18] | [19] | [20]
inactive: all other assays above

COCCOC[C@H](CC1(C(=O)NC2CCC(C(=O)O)CC2)CCCC1)C(=O)Oc1ccc2c(c1)CCC2 (some centres undefined)
active: [5] 20.6 µM
not listed: [3] | [15] | [17] | [19] | [20]
inactive: all other assays above

CCCCCCCCCCCC(=O)OC
active: [4] 20 µM | [17] 57.9 µM
not listed: [3] | [6] | [15] | [19] | [20]
inactive: all other assays above

CCCCCCOCCO
not listed: [3] | [6] | [15] | [20]
inactive: all other assays above

CCOc1ccc2c(c1)C(C)=CC(C)(C)N2
active: [14] 170 µM | [18] 28.7 µM | [5] 1.86 µM | [16] 100 µM | [17] 6.69 µM | [19] 100 µM
not listed: [3] | [6]
inactive: all other assays above

CC(=O)C(C)=CC1C(C)=CCCC1(C)C (centres undefined)
active: [17] 27.9 µM
not listed: [3] | [5] | [6] | [15] | [18] | [19] | [20]
inactive: all other assays above

Clc1cc(Cl)c(Cl)cc1Cl
not listed: [3] | [15] | [17] | [18] | [19] | [20]
inactive: all other assays above

Cc1cc(NC(=O)C(=O)O)cc(C)c1Oc1ccc(O)c2c1CCC2
active: [19] 0.00869 µM
not listed: [3] | [6] | [15] | [18]
inactive: all other assays above

Cc1ccc(C)c(C)c1
not listed: [3] | [15] | [17] | [18] | [19] | [20]
inactive: all other assays above

CC(C)(C)c1cc(O)c(C(C)(C)C)cc1O
active: [4] 8.74 µM | [18] 38.7 µM | [5] 2.99 µM | [16] 60.2 µM | [17] 59.4 µM | [10] 2.88 µM | [11] 9 µM
not listed: [15] | [19] | [20]
inactive: all other assays above

CCCCC(CC)COC(=O)CC(C(=O)OCC(CC)CCCC)S(=O)(=O)O (centres undefined)
inactive: [1] | [14] | [3] | [6] | [15] | [20] | [16] | [17]
active: [2] 31.5 µM | [4] 30.6 µM | [18] 7.56 µM | [5] 0.678 µM | [7] 38.1 µM | [8] 11.6 µM | [9] 31.4 µM | [10] 29.3 µM | [11] 37.9 µM | [12] 30.6 µM | [13] 38 µM

COc1ccc2c(c1)c(CC(=O)O)c(C)n2C(=O)c1ccc(Cl)cc1
not listed: [3] | [6] | [17] | [18] | [19] | [20]
inactive: all other assays above

Cc1cccc(C)c1O
not listed: [3] | [14] | [15] | [18]
inactive: all other assays above

CC=Cc1ccc(O)c(OC)c1
active: [18] 61.5 µM
not listed: [3] | [14] | [15] | [17] | [19]
inactive: all other assays above

CCCCCCCCCCC
inactive: [1] | [2] | [4] | [6] | [7] | [8] | [9] | [10] | [11] | [12] | [13]

CCOC(=O)C(C)(C)Oc1ccc(Cl)cc1
active: [1] 37.2 µM
not listed: [3] | [5] | [6] | [14] | [15] | [19]
inactive: all other assays above
